Results on ten compounds are retold here after PubChem BioAssay (NCI).

Molecules are shown by their SMILES. The panel holds about 83,000 compounds, 20% with a hit somewhere; the sample as a whole holds those more often.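 For each line, cells grew in 96-well plates with the test compound present at a single concentration for 48 hours.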 A number with no mark means an inactive call. Activity calls are given as the source filed them. How the source made its calls: active means growth percent below 10; inactive means the rest.

Among the test systems are RPMI-8226 leukemia; OVCAR-8 ovarian; OVCAR-4 ovarian; SK-OV-3 ovarian; IGROV1 ovarian; OVCAR-3 ovarian; NCI/ADR-RES ovarian; BT-549 breast; MDA-MB-435 melanoma; SW-620 colon; MCF7 breast; HCT-116 colon; HCC-2998 colon; KM12 colon; OVCAR-5 ovarian; T-47D breast; HS 578T breast.
Test in all cases: NCI-60 one-dose screen, 48 h (100 = growth as untreated, 0 = no growth, -100 = all killed)
Holding throughout (settings): 10 µM unless noted

Take `Cc1cc(C(C)(C)C)cc(C)c1CC1=NCCN1`: the growth in the assay with RPMI-8226 leukemia is 114%; with OVCAR-8 ovarian it was 107%; in the assay on OVCAR-4 ovarian, 117%; in the assay with SK-OV-3 ovarian, 124%; in the assay with IGROV1 ovarian, 108%; in the assay on OVCAR-3 ovarian, 112%. Further, the growth in the assay with NCI/ADR-RES ovarian was 101%; in the assay on BT-549 breast, 98.3%; in the assay on MDA-MB-435 melanoma, 100%; in the assay on SW-620 colon it was 108%; in the assay on MCF7 breast, 113%; with HCT-116 colon, 112%. Moreover, the growth was 96.4% in the assay on HCC-2998 colon and 103% in the assay with KM12 colon.

With `O=C(Cc1ccccn1)C(F)(F)C(F)(F)C(F)(F)F`, the growth in the assay on RPMI-8226 leukemia was 100%; with OVCAR-5 ovarian, 113%; in the assay with OVCAR-4 ovarian it was 109%; with SK-OV-3 ovarian it was 109%; in the assay on IGROV1 ovarian, 123%; in the assay with OVCAR-3 ovarian, 112%. Moreover, the growth in the assay with NCI/ADR-RES ovarian is 104%; in the assay with T-47D breast it was 102%; in the assay on BT-549 breast, 127%; with MDA-MB-435 melanoma, 113%; in the assay on SW-620 colon, 109%; in the assay with HCT-116 colon, 104%. In addition, the growth in the assay on HCC-2998 colon was 100%; in the assay with KM12 colon, 135%.

Consider `Clc1ccccc1[C@@H]1C[C@@H]2Cc3cc(Br)c4ccccc4c3N1O2`, for which the growth in the assay on OVCAR-8 ovarian was 61.1%; in the assay with OVCAR-5 ovarian, 70.9%; in the assay with OVCAR-4 ovarian, 49.9%; in the assay on SK-OV-3 ovarian, 38.5%; in the assay with IGROV1 ovarian, 48.7%; with OVCAR-3 ovarian it was -8.24% (active). The growth was 28.4% in the assay on HS 578T breast; 15.4% in the assay on NCI/ADR-RES ovarian; 65.3% with T-47D breast; 50.1% in the assay with BT-549 breast; -32% (active) in the assay on MDA-MB-435 melanoma; 16.6% in the assay on SW-620 colon. For the same compound, the growth was 12.7% in the assay on MCF7 breast, 20.3% in the assay on HCT-116 colon, 56.4% in the assay with HCC-2998 colon and 33.5% in the assay with KM12 colon.

With `COc1cc(/C=C2\COc3ccc(O)c(O)c3C2=O)cc(OC)c1`, the growth with OVCAR-8 ovarian is 14.6%; in the assay on OVCAR-5 ovarian, -29.2% (active); with OVCAR-4 ovarian, 31.1%; with SK-OV-3 ovarian, 38.2%; in the assay with IGROV1 ovarian, -61.3% (active); in the assay with OVCAR-3 ovarian, -32.3% (active). The growth was 21.8% with HS 578T breast; 0.0937% (active) with NCI/ADR-RES ovarian; -12.1% (active) with T-47D breast; 3.92% (active) in the assay on BT-549 breast; 0.577% (active) in the assay with MDA-MB-435 melanoma; -19.3% (active) with SW-620 colon. Also, the growth was 16.7% with MCF7 breast, -56% (active) in the assay with HCT-116 colon and -11.1% (active) in the assay with KM12 colon.

Regarding `OC(c1cc(C(F)(F)F)nc2c(C(F)(F)F)cccc12)C1CCCCN1` (centres undefined), the growth was 80% with RPMI-8226 leukemia; 56.7% in the assay on OVCAR-4 ovarian; 78.7% in the assay with SK-OV-3 ovarian; 44.7% with IGROV1 ovarian; 73.7% in the assay with OVCAR-3 ovarian; 62.4% with HS 578T breast. Also, the growth in the assay on NCI/ADR-RES ovarian was 50.5%; in the assay on T-47D breast, 75.2%; with BT-549 breast it was 67.6%; in the assay with MDA-MB-435 melanoma it was 61.5%; with SW-620 colon it was 72.9%; in the assay with HCT-116 colon it was 44.7%. The values for the growth in the assay on HCC-2998 colon and with KM12 colon were 20.1% and 32.7%, respectively.

Turning to `CN1C(=O)/C(=C/c2nc(-c3cccc(F)c3)n3ccccc23)c2ccccc21`, the growth in the assay with OVCAR-8 ovarian is 34.9%; in the assay on OVCAR-5 ovarian it was 100%; in the assay with OVCAR-4 ovarian, 41.9%; in the assay on SK-OV-3 ovarian, 66.6%; with IGROV1 ovarian, 7.47% (active); in the assay on OVCAR-3 ovarian it was 60.6%. Moreover, the growth was 33% with HS 578T breast; 66.4% in the assay with NCI/ADR-RES ovarian; 50.1% in the assay with T-47D breast; 90.9% in the assay on BT-549 breast; 93.6% with MDA-MB-435 melanoma; 84.6% in the assay on SW-620 colon. In addition, the growth was 44.3% in the assay with MCF7 breast, 44.5% in the assay on HCT-116 colon, 99.4% in the assay with HCC-2998 colon and 94.1% in the assay with KM12 colon.

For `CC(O)c1nc2c(c(=O)n(C)c(=O)n2C)n1C` (centres undefined), the growth in the assay on OVCAR-8 ovarian was 105%; in the assay on OVCAR-5 ovarian it was 104%; with OVCAR-4 ovarian, 104%; with SK-OV-3 ovarian, 102%; with OVCAR-3 ovarian it was 108%; in the assay with HS 578T breast it was 118%. The growth in the assay with NCI/ADR-RES ovarian was 113%; with T-47D breast, 97.6%; with BT-549 breast, 109%; in the assay with MDA-MB-435 melanoma, 111%; in the assay with SW-620 colon, 110%; with MCF7 breast, 102%. Besides, the values for the growth with HCT-116 colon, in the assay with HCC-2998 colon and in the assay with KM12 colon were 90.2%, 103% and 113%, respectively.

As to `c1ccc(-n2nnnc2-c2cccc3ccccc23)cc1`, the growth in the assay on OVCAR-8 ovarian is 30.5%; in the assay with OVCAR-5 ovarian, 35.5%; in the assay on OVCAR-4 ovarian, 59.6%; in the assay on SK-OV-3 ovarian, 5.6% (active); in the assay with IGROV1 ovarian, 31.4%; in the assay on OVCAR-3 ovarian, -26.8% (active). For the same compound, the growth in the assay with NCI/ADR-RES ovarian is -12.6% (active); in the assay with T-47D breast, 31.8%; with BT-549 breast, 29.5%; in the assay on MDA-MB-435 melanoma, -10.5% (active); in the assay on SW-620 colon it was 20.8%; with MCF7 breast, 19.8%. In addition, the results for the growth in the assay with HCT-116 colon, in the assay with HCC-2998 colon and with KM12 colon were 14.9%, 23.5% and 31.3%, respectively.

Regarding `CCn1c2ccccc2c2ccc(C(C)=O)cc21`, the growth in the assay with OVCAR-8 ovarian was 104%; in the assay with OVCAR-5 ovarian it was 89.9%; with OVCAR-4 ovarian it was 96.7%; with SK-OV-3 ovarian, 111%; in the assay on IGROV1 ovarian, 111%; in the assay on OVCAR-3 ovarian, 112%. The growth in the assay with NCI/ADR-RES ovarian was 101%; in the assay with T-47D breast it was 96.6%; in the assay with BT-549 breast, 96.9%; in the assay with MDA-MB-435 melanoma, 104%; in the assay with SW-620 colon, 114%; in the assay with MCF7 breast it was 102%. Also, the growth is 105% with HCT-116 colon, 108% in the assay with HCC-2998 colon and 115% in the assay on KM12 colon.

For `O=C(/C=C/c1cc2ccccc2[nH]c1=O)c1ccc(Cl)cc1`, the growth in the assay on OVCAR-8 ovarian is 23.1%; with OVCAR-5 ovarian, 55.9%; in the assay with OVCAR-4 ovarian it was 43.8%; in the assay with SK-OV-3 ovarian, 58%; in the assay with IGROV1 ovarian, 26.4%; in the assay with OVCAR-3 ovarian, -10.1% (active). Moreover, the growth in the assay with NCI/ADR-RES ovarian is -6.67% (active); in the assay with T-47D breast it was 34%; in the assay with BT-549 breast, 29.4%; in the assay on MDA-MB-435 melanoma, 8.38% (active); with SW-620 colon, -19.9% (active); in the assay on MCF7 breast it was 15.2%. The growth was 2.8% (active) with HCT-116 colon, 10.2% in the assay on HCC-2998 colon and -1.06% (active) with KM12 colon.
